KDM5B inh: KDM5B demethylase inhibition; Q9UGL1; KDM5B demethylase, FDH-coupled NADH fluorescence (FDH is formaldehyde dehydrogenase); Potency, µM (top dose mostly 57.7 µM), hits mostly inhibitors; 220,000 compounds, 2.6% hits; AID 1347165; active = well fitted inhibition curve with a large enough effect; note: 0% is about no effect; nearly all actives have a fitted effect of over 70% in size
Target sequence (Q9UGL1 whole entry, looked up): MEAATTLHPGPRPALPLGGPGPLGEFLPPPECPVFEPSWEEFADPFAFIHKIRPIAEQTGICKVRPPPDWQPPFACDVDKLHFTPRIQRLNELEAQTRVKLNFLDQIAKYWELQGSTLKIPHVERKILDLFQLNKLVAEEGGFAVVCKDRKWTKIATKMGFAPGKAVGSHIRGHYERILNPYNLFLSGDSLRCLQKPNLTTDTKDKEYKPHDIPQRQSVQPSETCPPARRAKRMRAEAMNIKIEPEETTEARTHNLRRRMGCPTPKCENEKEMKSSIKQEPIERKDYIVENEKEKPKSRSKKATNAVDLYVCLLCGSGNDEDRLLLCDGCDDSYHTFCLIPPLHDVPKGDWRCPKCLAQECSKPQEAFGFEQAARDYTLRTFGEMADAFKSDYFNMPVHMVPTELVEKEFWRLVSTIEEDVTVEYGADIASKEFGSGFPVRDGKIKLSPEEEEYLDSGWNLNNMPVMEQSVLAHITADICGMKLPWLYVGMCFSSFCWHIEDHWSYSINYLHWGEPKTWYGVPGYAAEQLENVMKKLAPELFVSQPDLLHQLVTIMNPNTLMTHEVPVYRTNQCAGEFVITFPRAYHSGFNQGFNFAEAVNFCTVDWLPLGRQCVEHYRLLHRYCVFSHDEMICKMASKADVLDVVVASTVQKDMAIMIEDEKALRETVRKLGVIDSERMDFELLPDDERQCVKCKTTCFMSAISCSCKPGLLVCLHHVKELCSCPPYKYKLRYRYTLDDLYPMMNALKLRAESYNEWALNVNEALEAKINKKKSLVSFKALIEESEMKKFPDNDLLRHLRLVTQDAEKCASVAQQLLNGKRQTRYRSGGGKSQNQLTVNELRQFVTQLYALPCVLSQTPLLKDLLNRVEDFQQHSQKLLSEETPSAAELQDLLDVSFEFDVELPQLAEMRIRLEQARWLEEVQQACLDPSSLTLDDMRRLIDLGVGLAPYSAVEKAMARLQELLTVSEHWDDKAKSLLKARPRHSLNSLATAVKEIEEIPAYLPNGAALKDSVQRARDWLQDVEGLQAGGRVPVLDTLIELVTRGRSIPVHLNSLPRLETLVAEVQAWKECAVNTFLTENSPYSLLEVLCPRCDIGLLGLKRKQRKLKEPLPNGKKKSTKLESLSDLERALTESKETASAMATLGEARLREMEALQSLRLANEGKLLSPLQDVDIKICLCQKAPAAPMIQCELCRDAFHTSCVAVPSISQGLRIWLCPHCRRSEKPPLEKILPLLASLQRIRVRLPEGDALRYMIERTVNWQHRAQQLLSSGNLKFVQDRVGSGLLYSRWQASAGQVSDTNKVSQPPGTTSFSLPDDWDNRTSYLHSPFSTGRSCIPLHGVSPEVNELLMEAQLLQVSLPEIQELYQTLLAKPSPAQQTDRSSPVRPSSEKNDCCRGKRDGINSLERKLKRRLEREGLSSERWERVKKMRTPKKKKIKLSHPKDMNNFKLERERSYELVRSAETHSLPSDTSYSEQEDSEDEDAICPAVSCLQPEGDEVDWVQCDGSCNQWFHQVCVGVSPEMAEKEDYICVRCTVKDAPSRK
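Coupled FDH/NAD⁺ fluorescence readout. KDM5BΔAP 200 nM final; compound titration, 10 min RT preincubation; substrate mix 12.5 µM H3K4me3, 25 µM 2-OG, 50 µM Fe(II), 100 µM ascorbate, 0.25 mM NAD⁺, 0.25 U/mL FDH; ΔRFU over 30 min.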
Active calls of the source: *; i = inactive. Only a selection was taken, and hits are over-represented in it overall. Potency is the fitted concentration of half-maximal effect.

SMILES	KDM5B inh
CNC(=O)c1ccc(NC(=O)c2ccc3c(c2)NC(=O)CS3)cc1	i
O=C(C1CCCCC1)N1CCC(c2nc3ccccc3o2)CC1	i
Cn1nc(C(=O)NN2C(=O)NC3(CCCCC3)C2=O)c2ccccc2c1=O	i
Cc1cc(-c2ccnc(-c3nnc(C)n3CCN3CCOCC3)c2)ccn1	i
Cc1[nH]c2ccccc2c1C(=O)COC(=O)c1ccccn1	i
Cn1nc(C(=O)N2CCCN(Cc3ccccc3)CC2)c2ccccc2c1=O	i
Cn1c(SCc2ccc(F)cc2)nc(=O)c2c1NC(=O)CC2c1ccc(F)c(Br)c1 (centres undefined)	i
O=C(NNC(=O)C1CCCCC1)c1ccc(Cl)cc1	i
O=C(O)CCC(=O)N1CCN(CCc2ccccc2)CC1	i
Cc1ccc(-n2c(C)nnc2SCC(=O)Nc2c(C#N)c(C)c(C)n2Cc2ccccc2)cc1	i
NC(=O)C(=O)Nc1ccccc1C(=O)NCc1cccnc1	i
COC(=O)c1cccc2c1-c1ccccc1/C2=N\O	i
O=C(Cc1c[nH]c2ncc(-c3ccccc3)cc12)NC1CCOCC1	28.2µM*
O=C(Cn1ccn2nc3c(c2c1=O)CCCC3)NCc1cccs1	20µM*
CC(C)NC(=O)c1cc(-c2ccc(S(C)(=O)=O)cc2)nc2c1cnn2C	79.4µM*
CC1CCN(S(=O)(=O)N2CC=C(c3c[nH]c4ccccc34)CC2)CC1	i
O=C(Nc1cccc(Br)c1)C1C2C3CCC(C3)C12 (centres undefined)	i
CC(C)n1cnnc1-c1nn(C)c2c1CN(C(=O)Cc1c[nH]c3ccccc13)CC2	20µM*
CC(C)(C)c1nc(C(=O)NCc2cccnc2)n2ccccc12	100µM*
CCOC(=O)CCNC(=O)N1CCc2c(nc(-c3ccccc3)[nH]c2=O)C1	i
Cc1sc(NC(=O)C2CCC2)c(C#N)c1C	i
COc1cc(NC(=O)Cn2c(-c3ccc(F)cc3)nc(C)c(CCO)c2=O)cc(OC)c1OC	i
Cn1cnc2ccc(Nc3cccc(F)c3)nc2c1=O	i
CC(=O)NCCc1ccc(C(=O)COC(=O)c2cc(C)ccc2O)s1	i
COc1ccccc1NC(=O)c1ccc(NC(=O)CC2Sc3ccccc3NC2=O)cc1 (centres undefined)	i
SMILES	KDM5B inh
CCCCC(=O)NC1(C(F)(F)F)C(=O)N(Cc2ccccc2)C(C)=C1C(=O)OC (centres undefined)	i
Cc1cc2oc(=O)cc(CSc3nnc4ccccn34)c2cc1C(C)C	i
Cc1ccc2c(c1)c(C(=O)N[C@H](c1cnn(C)c1)C1CC(O)C1)nn2C (some centres undefined)	28.2µM*
COC(=O)c1cccc(NC(=O)CSc2ncnc3c(-c4ccc(OC)cc4)c[nH]c23)c1	i
O=C(Cc1ccsc1)N1CCC(Nc2cccnc2)C1 (centres undefined)	i
O=C(Cn1ccn2nc(-c3ccccc3)cc2c1=O)NCc1ccc2c(c1)OCO2	i
O=C(O)c1ccc(CC2CCN(C(=O)c3ccccc3Cl)C2)cc1 (centres undefined)	i
CCNC(=O)c1cc2cc(N(C)S(C)(=O)=O)ccc2s1	i
COc1ccc(Nc2ccc3ncn(-c4ccccc4)c(=O)c3n2)cn1	i
CCCN1C(=O)c2cc(C(=O)NCc3ccc4c(c3)OCO4)nn2CC1(C)C(=O)NC1CCCC1 (centres undefined)	i
COc1ccc(C2CC(=O)Nc3c2c(=O)[nH]c2ncnn32)cc1OC (centres undefined)	i
CN(C)C(=O)c1nc(-c2ccc(Cl)nc2)c2ccccn12	112µM*
O=C(Cc1cccc(F)c1)N1CCC(c2nc(C3CCOCC3)no2)CC1	i
O=C(Nc1ccc(Cl)cc1)C1CCN(c2ncnc3nc[nH]c23)CC1	i
O=C(c1c[nH]c2ccccc12)C(Nc1cccc(CO)c1)c1ccccc1 (centres undefined)	i
C#CCN(Cc1ccc(F)cc1)C(=O)NCC1CCN(Cc2ccccc2)CC1	i
O=C(CCc1ccccc1)NC1CCN(c2nnc3ccccn23)CC1	25.1µM*
COCCN1CCCCCC(O)c2cc(C(=O)N(C)Cc3cccnc3)ccc21 (centres undefined)	i
CCc1cc(C(=O)NNC(=S)NC)cs1	i
CCn1nc(C)c(-c2nc(C3CCOC3)no2)c1C (centres undefined)	i
Cc1n[nH]c(C)c1Cl	i
CC(=O)Nc1c(-c2ccc(C)cc2)c(C)nn1-c1ccc(C(=O)NCc2ccco2)cc1	i
COc1ccc(OC)c(CN2CCCn3nc(C)c(-c4ccccc4OCc4ccccc4)c32)c1	28.2µM*
CN(C)C(=O)c1nc(-c2ccc(S(C)(=O)=O)cc2)c2cnccn12	28.2µM*
Cc1ccc(C(=O)COC(=O)CC23CC4CC(CC(O)(C4)C2)C3)s1	i
COc1ccc(-c2ccc3nnc(CNC(=O)c4cccc(OC)c4)n3n2)cc1	28.2µM*
COc1ccc(NC(=O)N2C[C@@H]3C[C@H](C2)c2ccc(NC(=O)c4ccc(C#N)cc4)c(=O)n2C3)cc1	i
O=C(COC(=O)COc1ccc(C2SCCCS2)cc1)Nc1c(F)cccc1F	i

Source: PubChem (National Center for Advancing Translational Sciences (NCATS))
